Among all 98,000 compounds or so, about 880 (0.9%) were called active. The sample as a whole holds a higher share of actives than the screen did. Unmarked numbers belong to inactive results. No stated cut-off is given here; in the data, active means inhibition above about 30%; inactive means the rest.
Assay: phenotypic screen on post-Golgi transport, primary screen (AID 739);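 further: yeast cells grown in 1536-well plates; yeast grown about 18 h at 30C before absorbance read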
Details: post-Golgi transport phenotypic cell assay; at 10 µM; active compounds read high

Compound	inhibition
CCOc1ccc(NC(=O)CCS(=O)(=O)c2cccc3nsnc23)cc1	-1.86%
Cc1nnc(NC(=O)Nc2ccc(Cl)c(Cl)c2)s1	5.16%
Cn1nc([N+](=O)[O-])nc1Sc1ccc(C(C)(C)C)cc1	0.31%
CC(=O)c1cccc(NC(=O)N2CCCC2C(=O)NCCc2ccccc2)c1 (configuration not stated)	20%
COc1ccc(NC(=O)Nc2ccc3nsnc3c2)cc1	-0.7%
CCNCc1cc2cc(C)ccc2[nH]c1=O	6.62%
CC(=O)Nc1ccccc1C(=O)C(=O)Nc1ccc(F)cc1	-1%
COc1ccc(N2CCN(Cc3cc(=O)oc4ccc5ccccc5c34)CC2)cc1	14.4%
COC(=O)c1ccccc1OCC(=O)N1CCN(c2ccc(Cl)cc2)CC1	5.12%
O=C(OCc1cn(-c2ccc(Cl)c(Cl)c2)nn1)c1ccccc1Cl	-1.94%
N/C(=N\OC(=O)Nc1ccc(Cl)c(Cl)c1)c1ncc(C(F)(F)F)cc1Cl	3.3%
COCCNC(=O)COc1ccc(C)c(C)c1	4.17%
O=C1C2C3C=CC(C4CC34)C2C(=O)N1/N=C/c1ccc(-c2ccccc2[N+](=O)[O-])o1 (configuration not stated)	3.37%
COc1cc(SC)ccc1C(=O)NCCOc1ccccc1Cl	4.48%
Cn1c(Cn2nnc3ccccc32)nnc1SCC(=O)c1ccccc1F	11.5%
CCN(CC(=O)NC1CCS(=O)(=O)C1)c1nc(-c2cccnc2)nc2ccccc12 (configuration not stated)	3.37%
CCOc1ccc(-c2cn(S(=O)(=O)c3cccc4nsnc34)nc2N)cc1	46.9% (active)
CCOC(=O)c1cc2cc(C)ccc2[nH]1	39.6% (active)
Cc1cc(NC(=O)/C=C/C(=O)N(c2ccccc2C)C(C(=O)NC2CCCC2)c2ccc(F)cc2)no1 (configuration not stated)	0.32%
COC(=O)c1ccc(CSc2nncn2C)cc1	1.45%
O=C(c1cccnc1NCc1ccccc1)N1CCOCC1	-0.34%
COC(=O)Nc1ncc(CN2CCCCC2)s1	-4.67%
CCOc1ccc(C(=O)NCCCN2CCCC2=O)cc1	11.5%
CC(C)CCNc1nc(N2CCCC2)c2c(c1C#N)CCN(C)C2	-1.14%
CS(=O)(=O)N(CC(=O)N1CCN(Cc2ccc3c(c2)OCO3)CC1)c1ccc2c(c1)OCO2	6.95%

Compound	inhibition
CCCc1ccc(OCC(=O)NNC(=S)NC(=O)c2ccco2)cc1	27.3%
Cc1ccc(CNC(=O)c2ccccc2CCc2ccccc2)cc1	-2.21%
COC(=O)c1ccc(CSc2nnc(NC(C)C)s2)cc1	36.2% (active)
COC(=O)c1c(NC(=O)c2cccs2)sc2c1CCCC2	3.23%
COCCn1c(SCc2nc3cc(OC)c(OC)cc3c(=O)[nH]2)nnc1-c1ccncc1	6.95%
CN(Cc1nc2ccccc2c(=O)[nH]1)Cc1cc(=O)oc2ccc3ccccc3c12	39.3% (active)
Cc1cccc(NC(=O)CSc2nnc(-c3ccco3)o2)c1	-0.81%
Cc1ccc(-c2nc3ccccc3[nH]2)cc1N	0.67%
CC1=NCCN1S(=O)(=O)c1ccc(Br)c(C)c1	3.83%
Cc1ccc(/C=N/NC(=O)C(NC(=O)c2ccccc2)c2n[nH]c(=O)c3ccccc23)cc1 (configuration not stated)	0.64%
CC1=CC(C)(C)N(C(=O)CSc2nccn2C)c2cc(C)ccc21	5.13%
c1ccc2[nH]c(-c3nc4ccccc4[nH]3)nc2c1	30.1% (active)
O=C1c2cccc3cc(Br)cc(c23)C(=O)N1Nc1ccccc1	-2.04%
COc1ccc(-c2cc(C(F)(F)F)nc(NCc3cccnc3)n2)cc1	10.4%
O=C(CCC(=O)OCc1cccc(C(=O)Oc2ccccc2)c1)Nc1cccc2ccccc12	-3.63%
Cc1cc(=O)oc2ccc(OCC(=O)O)cc12	2.48%
O=C1N=C2SCCN2/C1=C\c1c(Cl)cccc1Cl	-3.72%
COCc1[nH][nH]c(=O)c1C=Nc1ccc(F)cc1F	5.45%
Clc1ccc(C2CC(c3cccs3)n3ncnc3N2)cc1Cl (configuration not stated)	1.99%
Cc1ccc(CCN2CC(C(=O)O)CC2=O)cc1 (configuration not stated)	-4.77%
COc1ccc2c(Cl)c(C(=O)NCc3ccco3)sc2c1	-10.7%
CCOC(=O)Nc1sc(C(=O)N(C)C)c(C)c1C(=O)OCC	21.1%
COc1ccc(C2=NO[C@@H]3C(=O)N(Cc4ccccc4)C(=O)[C@H]23)cc1OC	6.43%
Cc1ccc(C(=O)c2c(NC(=O)c3ccccc3)sc(C)c2C)cc1	0%
O=C(Nc1ccc(Cl)cc1)c1ccsn1	8.05%

Compound	inhibition
COc1ccc(CCNS(=O)(=O)c2ccc(Cl)s2)cc1OC	-1.32%
CCC(=O)NC(Nc1cc(C)ccn1)(C(F)(F)F)C(F)(F)F	6.28%
CCC(=O)Nc1cccc(NC(=O)c2cccnc2)c1	-2.1%
CCOc1ccccc1Nc1nnc(SCc2ccc(C(=O)OC)o2)s1	-9.05%
NC(=NC(=O)c1ccccc1)N1CCOCC1	-0.16%
CC(C)C(NS(=O)(=O)c1cccs1)C(=O)Nc1nc(C(C)(C)C)cs1 (configuration not stated)	7.03%
Cc1c(CCO)c(=O)n(-c2ccccc2)n1S(=O)(=O)c1ccc(F)cc1	-6.46%
CCCOn1c(-n2nc(C)cc2C)nc2ccccc2c1=O	2.91%
CCOC(=O)/C(C#N)=C/c1ccc(OCC(=O)Nc2ccccc2)c(OC)c1	6.16%
COc1ccc(C2CC(=O)Nc3cc(C)c(C)cc32)c(OC)c1OC (configuration not stated)	11.7%
CC(C)c1ccc(NC(=O)CCN2C(=O)c3ccc([N+](=O)[O-])cc3C2=O)cc1	-0.5%
Cc1cc(C)c([N+](=O)[O-])cc1-c1ccc(/C=N/NC(=O)c2nonc2N)o1	-6.17%
O=C(NCc1ccccc1)C1CCCN(S(=O)(=O)c2cccs2)C1 (configuration not stated)	0%
Cc1cccc(C(=O)Nc2ccccc2-c2nnn(CC(=O)Nc3ccc4c(c3)OCCO4)n2)c1	-5.17%
CC(NC(=O)CSc1nc2c(cc1C#N)CN(C)CC2)c1ccccc1 (configuration not stated)	60.2% (active)
Cc1ccccc1/[N+]([O-])=C/c1ccncc1	-1.29%
COc1cc(/C=C(/NC(=O)c2ccccc2)C(=O)Nc2cccc(O)c2)c([N+](=O)[O-])cc1OC	-17.3%
O=C(CC(O)(C(F)(F)F)C(F)(F)F)Nc1ccc(Cl)c(Cl)c1	105% (active)
Cc1noc(/C=C/c2ccco2)c1S(=O)(=O)N1CCC(C(=O)N2CCc3ccccc32)CC1	-4.89%
O=C1C=C(c2ccc(Cl)cc2)C(=O)N1Nc1ccccc1	106% (active)
Cc1ccn2cc(-c3nonc3C)cc2c1	37.3% (active)
Cc1cc2cc3c(cc2nc1SCC(=O)Nc1c(C)cccc1C)CCC3	-0.36%
O=C(CSc1ccc(/C=N/NC(=O)c2cccc(F)c2)o1)Nc1ccccc1	-2.85%
CCN(CC)C(=O)CSc1nc2ccccc2n1CC(=O)N1CCN(c2ccccc2OC)CC1	11.2%
CC(C)Cc1nc(N2CCOCC2)c(C#N)c2c1CCC2	35% (active)

Compound	inhibition
COc1cc(/C=N/O)cc(Br)c1OS(=O)(=O)c1ccc(C)cc1	2.99%
CC1=CC(C)(C)N(C(=O)CSc2nnc(-c3ccccc3)o2)c2ccc(C)cc21	101% (active)
COc1ccc2c(c1)CCc1c(C(=O)Nc3c(C)n(C)n(-c4ccccc4)c3=O)noc1-2	3.19%
CCc1nc2oc3ccccc3c(=O)c2c(=O)n1Cc1ccc(OC)cc1	8.05%
Cc1nc2cc(NC(=O)CSc3nc4c(C)cccc4cc3C#N)ccc2s1	-0.17%
CCCn1nc2cc(C(=O)NCc3ccccc3)ccc2c1OCC	2.26%
Cc1ccc(SC(=O)COc2ccc(C)c(C)c2)cc1	35.3% (active)
Cc1ccc(S(=O)(=O)NCC(=O)N(CC(=O)NC(C)(C)C)Cc2cccs2)cc1	-2.77%
CSc1ncccc1C(=O)OCC(=O)N1CCOCC1	31.5% (active)
COc1cccc(NC(=O)C2CCCN2C(=O)OCc2ccccc2)c1 (configuration not stated)	32% (active)
CCN(CC)CCCNC(=O)CCc1ccccc1	3.7%
CCOC(=O)c1cc2c(ccn2C)n1CC(=O)N1CCC(C)CC1	1.25%
O=C(Nc1ccccc1)c1nnsc1S(=O)(=O)c1ccc(Cl)cc1	76.3% (active)
N/C(=N\OC(=O)CCC1CCCCC1)c1ccccn1	13.9%
O=C(CSCc1ccc(Cl)cc1)N1CCCCC1	-4.56%
Cc1ccc(C(=O)c2c(NC(=O)c3ccncc3)sc3c2CCCC3)cc1	97.2% (active)
CC(=O)c1ccc(Cc2ncc(C(F)(F)F)cc2Cl)s1	6.38%
COc1ccc(-c2cc(C(F)(F)F)nc(S(C)(=O)=O)n2)cc1OC	54.9% (active)
CCCCNC(=S)NNC(=O)c1cc(C)on1	0.65%
FC(F)Oc1ccccc1C1CC(c2ccc(Br)s2)Nc2ncnn21 (configuration not stated)	39.4% (active)
CCCC(=O)N(CCc1ccccc1)Cc1nc2ccccc2c(=O)[nH]1	-6.28%
O=C(CCS(=O)(=O)c1cccc2nsnc12)N1CCN(c2ccccc2F)CC1	6.04%

— PubChem BioAssay AID739 (SRMLSC, 2007)
